Source: PubChem BioAssay (several laboratories)
This is a sample that favours compounds with a hit; in the whole collection about 3.9% have one here.
BoNT F protease – inhibitors of Botulinum neurotoxin F light chain protease; 360,000 tested, 0.22% active; inhibition, % at 10 µM; Multiplex microsphere protease cleavage assay, flow cytometry; AID 588497; in the data active = inhibition above about 35%, passing the limit was not always enough; inconclusive = no clear call, values can overlap the other calls; also: plate controls were buffer without enzyme for full effect and enzyme alone for no effect
Autofluor counter – compound fluorescence in toxin protease inhibitor counterscreen | compound autofluorescence counterscreen, microsphere flow cytometry; stronger effect = higher value | fluorescence intensity (no concentration beside the values) | 360,000 tested, 3.1% active | AID 624483; in the data active = fluorescence intensity above about 16000; inconclusive = no clear call, values can overlap the other calls
MazEF act – activators of E. coli MazEF toxin-antitoxin RNase | FAM/BHQ RNA-DNA oligo cleavage fluorescence, 5 h | AID 504720 | 350,000 tested, 0.32% active | activation, % at 20 µM | P0AE70; in the data active = activation above about 50%
Target sequence (P0AE70 whole entry, looked up): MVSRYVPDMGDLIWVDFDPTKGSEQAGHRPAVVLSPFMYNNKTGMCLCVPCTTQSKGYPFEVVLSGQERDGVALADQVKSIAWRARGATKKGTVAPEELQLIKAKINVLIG
Anthrax LF inh2 – anthrax lethal factor protease inhibition | P15917 | multiplex microsphere protease cleavage assay, LF | inhibition, % at 10 µM | 360,000 tested, 0.12% active | AID 588501; also: plate controls were buffer without enzyme for full effect and enzyme alone for no effect
BoNT A protease – inhibitors of Botulinum neurotoxin A light chain protease; inhibition, % at 10 µM; multiplex microsphere protease substrate cleavage, flow cytometry; 360,000 tested, 0.17% active; also: plate controls were buffer without enzyme for full effect and enzyme alone for no effect
Vc quorum ag-1 – inducers of Vibrio cholerae quorum light production without autoinducers. V. cholerae BH1578 lux reporter, luminescence, 6 h. activation, % at 18.7 µM. 350,000 tested, 0.16% active; in the data active = activation mostly above about 9.7%, no sharp cut-off; inconclusive = no clear call, values can overlap the other calls; inactive = mostly below about 3.7%
Vc quorum ag-2 – inducers of V. cholerae quorum light production without autoinducers. shares compounds with Vc quorum ag-1. V. cholerae BH1578 lux reporter, luminescence, 6 h. activation, % at 50 µM. 620 tested, under 10 active. AID 602243; call rule not given here
HeLa 24h tox – kills HeLa cells within 24 hours | shares compounds with Vc quorum ag-1 | HeLa viability, CellTiter-Glo ATP luminescence | activity change, negative = cytotoxicity, % at 35 µM | 25 tested, under 10 active;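 active = signal drop with fitted half-maximal concentration at or below twice the highest valid dose; inconclusive = flat curve with 30 to 70% loss, or poor fit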
Numbers without * were called inactive; i = inactive; ? = inconclusive; nt = no result given; + = active, no number. Rule as the data show it, unless noted: active = inhibition above about 30%; inconclusive = no clear call, values can overlap the other calls; inactive = below that.

SMILES | BoNT F protease | Autofluor counter | MazEF act | Anthrax LF inh2 | BoNT A protease | Vc quorum ag-1 | Vc quorum ag-2 | others
CCOC(=O)CC(=O)Nc1nnc(C(C)C)s1 | 10.0 | 9863 | 2.6 | -4.3 | 0.1 | 16.7* | 0.0
CCCCOC(=O)c1ccc(NC(=O)Nc2ccc(OC)c(OC)c2)cc1 | 3.8 | 3282 | 1.2 | -7.4 | -0.2 | nt | nt
O=[N+]([O-])c1cc(CN2CCC(O)CC2)ccc1Cl | 33.4 | 4283 | -0.3 | 2.5 | 1.6 | -0.3 | nt
CCOC(=O)[C@]12CCC=C1N(Cc1ccc3c(c1)OCO3)C(=O)[C@H](CC(=O)NCC1CCCCC1)C2 | 2.2 | 6362 | nt | -5.7 | 0.1 | nt | nt
CCN(CC)CCCNC(=O)c1nn2c(C(F)(F)F)cc(-c3ccccc3)nc2c1Cl | -5.4 | 3856 | 12.4 | 3.0 | -1.3 | -1.0 | nt
O=C(COC(=O)c1cccc(OC(F)F)c1)Nc1cc(S(=O)(=O)N2CCCC2)ccc1Cl | 0.5 | 3539 | -1.3 | -3.7 | 0.4 | i | nt
CCn1c2ccccc2c2cc(NC(=O)c3cccc(OC)c3OC)ccc21 | -16.4 | 2025 | -6.2 | -0.3 | 3.0 | -0.7 | nt
O=C(COC(=O)/C=C/c1cccc(F)c1)NC1CCCC1 | -4.3 | 3908 | 3.2 | -11.8 | -0.7 | 24.2 | 105.0
Brc1ccc(C2=Nn3c(nnc3-c3n[nH]c4c3CCC4)SC2)cc1 | -12.4 | 2695 | 2.5 | -1.1 | 0.6 | 25.0* | 0.5
COc1cc(NC(=O)C2=C(C)OCCS2)c(Cl)cc1C(=O)NCCN(C)C | -0.8 | 3260 | 3.1 | -4.4 | -1.2 | 34.2* | 0.7
Cn1nc(-c2ccc(OCC(=O)NCC3CCCO3)cc2)c2ccccc2c1=O (centres undefined) | -6.7 | 3257 | 4.9 | 1.4 | -0.3 | 12.5 | 1.4
Cc1noc(C)c1C(=O)OCC(=O)c1c[nH]c2ccccc12 | 21.9 | 14479 | 9.8 | 53.2* | 47.2* | 12.5 | 0.2
O=c1oc2c(CN3CCOCC3)c(O)c(Cl)cc2c2c1CCC2 | -3.1 | 2598 | nt | 1.2 | 0.1 | 31.5* | 4.4
CCCn1nnnc1NCc1ccc(N(CC)CC)cc1 | -1.8 | 4598 | 554.9* | 3.3 | -4.5 | nt | i | HeLa 24h tox=-3.4
CCOc1ccccc1C1CC(=O)NC(SCC)=C1C#N (centres undefined) | -3.7 | 13272 | -6.9 | -3.6 | -0.9 | i | nt
Cc1cn([C@H]2C[C@H](O)[C@@H](CNCc3cccc(OC4CCCC4)c3)O2)c(=O)[nH]c1=O | 0.5 | 3836 | 2.4 | -2.0 | -0.5 | 0.0 | nt
O=[N+]([O-])c1ccc(S(=O)(=O)NCC(c2cccnc2)N2CCc3ccccc32)cc1 (centres undefined) | -5.9 | 6806 | 0.4 | 3.5 | -0.1 | 14.3 | 0.0
Cc1ccc2nsnc2c1S(=O)(=O)Nc1ccccc1C(=O)O | ? | 4856 | 4.2 | -0.6 | -9.8 | i | nt
N#Cc1c(N)nc(SCC(=O)C23CC4CC(CC(C4)C2)C3)c(C#N)c1-c1ccc(Cl)cc1 | -0.7 | 2861 | -8.6 | 0.9 | -0.2 | i | nt
COc1ccc(CN(C(=O)c2cc(=O)c3ccccc3o2)C2CCS(=O)(=O)C2)cc1 (centres undefined) | 4.8 | 5939 | 12.4 | -1.0 | 0.1 | -1.8 | nt
COc1ccc(S(=O)(=O)N(C)CC(=O)Nc2ccc(C(N)=O)cc2)cc1OC | -2.3 | 3332 | 2.1 | 2.1 | -0.8 | -0.6 | nt
Cc1nn(-c2ccccc2)c(C)c1NC(=O)COC(=O)c1cc(Br)ccc1O | -6.0 | ? | -8.4 | -0.9 | -1.0 | 26.8 | 0.6
Cc1ccc(NC(=S)NCCc2c[nH]c3ccccc23)cc1 | 3.2 | 3077 | -2.5 | -2.9 | 0.7 | 16.7* | 0.1
O=C(Nc1ccc(Cl)c(Cl)c1)Nc1ccccc1C(=O)O | -0.5 | 2134 | -9.6 | -1.4 | 0.1 | 13.3 | 0.1
COC(=O)c1cc(NC(=O)C2CC=CCC2C(=O)O)cc(C(=O)OC)c1 (centres undefined) | -1.3 | 9959 | 7.4 | -2.3 | -1.3 | 7.6* | 1.0
SMILES | BoNT F protease | Autofluor counter | MazEF act | Anthrax LF inh2 | BoNT A protease | Vc quorum ag-1 | Vc quorum ag-2 | others
COc1ccc(Cn2c(O)c(C=Nc3ccc(O)cc3)c3ccccc3c2=O)cc1 | -5.4 | 10878 | -7.5 | 2.7 | 2.5 | -0.2 | nt
Cn1c(SCC(=O)Nc2ccccc2Oc2ccccc2)nnc1C1CC1 | 1.5 | 4008 | 3.9 | -0.1 | -0.6 | -0.3 | nt
CC(=O)Nc1ccc(S(=O)(=O)NCCC(=O)OCC(=O)c2cc(C)ccc2C)cc1 | 0.2 | 5078 | -3.0 | -1.9 | 1.4 | 14.3 | 0.0
CC(=O)c1ccc(NC(=O)COc2ccccc2C(=O)Nc2ccccc2)cc1 | -10.1 | 5439 | -5.0 | -4.1 | -3.1 | 140.3* | 0.2
COc1ccc(-c2nnc3c4ccccc4c(C)nn23)cc1 | -1.1 | 22622* | 5.1 | -2.2 | -0.8 | 12.5 | 1.8
O=C(OCC(=O)c1c[nH]c2ccccc12)c1cncc(Br)c1 | -0.7 | 4518 | 3.8 | 0.4 | 1.1 | -2.0 | nt
O=C(Nc1nccs1)C(NS(=O)(=O)c1ccc(Br)s1)c1ccccc1 (centres undefined) | -0.4 | 2707 | 5.9 | 2.8 | 0.5 | 25.0* | 0.4
Cn1c(SCc2cnc(-c3ccccc3)s2)nnc1C1COc2ccccc2O1 (centres undefined) | -25.9 | 5204 | -14.9 | -2.0 | -2.8 | 26.6* | 31.0
COCC(=O)N(C)C[C@H]1Oc2cc(C#Cc3cccnc3)ccc2S(=O)(=O)N([C@H](C)CO)C[C@H]1C | -4.3 | 3728 | 3.2 | 3.2 | -0.2 | -0.5 | nt
CCS(=O)(=O)N1CCN(C(=O)CCC2CCCC2)CC1 | 3.6 | 6925 | 7.2 | -17.8 | -0.1 | 27.8* | 5.6
CC(OC(=O)Cn1cnc2c1c(=O)n(C)c(=O)n2C)C(=O)c1ccccc1 (centres undefined) | 3.2 | 5653 | 7.0 | -1.5 | 4.5 | 14.3 | 0.6
OCCn1c(SC2CCCCC2)nc2ccccc21 | -5.9 | 8838 | 4.2 | -14.9 | -0.9 | 16.7* | -0.4
COc1ccccc1NC(=O)/C=C/c1cc([N+](=O)[O-])ccc1OC(F)F | -8.5 | 6184 | 22.0 | 2.8 | -0.3 | -2.0 | nt
Clc1cc(Cl)cc(Nc2ccccc2CN(C/C=C/c2ccc3c(c2)OCO3)Cc2ccccc2)c1 | 1.2 | 3478 | -5.5 | -6.0 | -0.2 | i | nt
COCCn1c(SCC(=O)NCc2ccccc2)nc2ccccc21 | -17.7 | 3027 | 1.5 | 15.9 | 0.2 | i | nt
Cc1ccc2nc(SCc3nnc(-c4ccccc4Br)o3)[nH]c2c1 | -5.8 | 2935 | -2.1 | -7.1 | 0.2 | 12.5 | 0.3
O=C(O)c1cn[nH]c1-n1cnnn1 | 5.5 | 14046 | 5.5 | -17.4 | 4.6 | 1.8 | 0.1
C[C@H](NC(=O)[C@H]1N2C(=O)c3ccccc3C2SC1(C)C)C(=O)N1CCCCC1 (some centres undefined) | -2.8 | 4928 | 2.1 | -3.4 | 0.0 | i | nt
Brc1ccc(CN2CCCCCC2)cc1 | ? | ? | 9.5 | 2.8 | 1.2 | -1.3 | nt
COCCNC(=O)c1cnn2c1NC(c1ccco1)CC2C(F)(F)F (centres undefined) | 6.4 | 6836 | 6.6 | -15.1 | -0.4 | 16.7* | 0.3
